# PME-1 inh: PME-1 (human) inhibition. Q9Y570. recombinant PME-1, FP-Rh probe fluorescence polarization. inhibition, % at 5.9 µM. hit rate 0.53% among 320,000;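 active = inhibition above the campaign mean of all compounds plus 3 SD, cut at about 26% in these data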;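 note: competitive labeling of PME-1 active site by serine hydrolase directed probe; 0% = PME-1 with DMSO and 100% = wells lacking PME-1 enzyme; inhibitors block probe labeling so polarization falls and inhibition rises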
# Target sequence (Q9Y570 whole entry, looked up): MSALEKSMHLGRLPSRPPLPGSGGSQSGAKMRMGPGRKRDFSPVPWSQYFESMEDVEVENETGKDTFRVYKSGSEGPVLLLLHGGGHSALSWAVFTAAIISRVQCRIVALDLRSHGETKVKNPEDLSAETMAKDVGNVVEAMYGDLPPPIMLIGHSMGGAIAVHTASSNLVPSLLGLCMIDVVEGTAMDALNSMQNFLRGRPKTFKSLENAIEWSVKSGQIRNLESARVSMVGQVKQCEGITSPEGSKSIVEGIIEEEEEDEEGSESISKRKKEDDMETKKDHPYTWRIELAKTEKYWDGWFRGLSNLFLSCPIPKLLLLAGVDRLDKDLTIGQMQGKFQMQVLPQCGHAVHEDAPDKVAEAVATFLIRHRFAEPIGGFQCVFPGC
# LYPLA2 inh: LYPLA2 (human) inhibition in PME1 counter-screen | recombinant LYPLA2, FP-Rh probe fluorescence polarization | inhibition, % at 5.9 µM | hit rate 0.38% among 320,000 | AID 2177;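 active = inhibition above the screen-wide mean plus 3 SD, limit set per campaign, cut at about 26% in these data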;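 note: 0% = LYPLA2 with DMSO and 100% = wells lacking LYPLA2 enzyme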
# Target sequence (O95372 whole entry, looked up): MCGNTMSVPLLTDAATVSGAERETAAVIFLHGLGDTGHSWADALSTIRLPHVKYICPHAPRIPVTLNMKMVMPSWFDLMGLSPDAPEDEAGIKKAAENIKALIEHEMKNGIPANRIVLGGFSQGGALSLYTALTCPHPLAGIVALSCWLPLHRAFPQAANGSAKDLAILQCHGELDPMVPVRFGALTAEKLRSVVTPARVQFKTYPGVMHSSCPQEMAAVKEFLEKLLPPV
# GSTO1 counter: counter-screen for RBBP9 inhibitors: inhibitors of human GSTO1. P78417. recombinant GSTO1, activity-based probe fluorescence polarization. inhibition, % at 5.96 µM. hit rate 1.1% among 300,000. AID 1974;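 active = inhibition above the campaign mean inhibition plus 3 SD, cut at about 35% in these data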;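 note: 0% = GSTO1-1 with DMSO and 100% = wells lacking GSTO1-1 enzyme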
# PAD4 inh: inhibitors of human PAD4 | inhibition, % at 6.36 µM | recombinant PAD4, RCA probe fluorescence polarization | hit rate 0.41% among 330,000 | Q9UM07;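 active = percent inhibition above a cutoff equal to the mean of all tested compounds plus 3 SD, cut at about 15% in these data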;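 note: 0% = PAD4 with RCA probe and DMSO and 100% = probe without PAD4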
# LYPLA1 inh: counter-screen for PME1 inhibitors: inhibitors of human LYPLA1; hit rate 0.16% among 320,000; inhibition, % at 5.9 µM; O75608; recombinant LYPLA1, FP-Rh probe fluorescence polarization; AID 2174;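 active = inhibition above the mean of all tested compounds plus 3 SD, set per campaign, cut at about 14% in these data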;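 note: inhibitors block serine hydrolase probe labeling of LYPLA1 so polarization falls; 0% = enzyme with DMSO and 100% = wells lacking LYPLA1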
# Fam108B counter: counter-screen for RBBP9 inhibitors: inhibitors of mouse Fam108B; recombinant Fam108B, FP-Rh probe fluorescence polarization; inhibition, % at 9.51 µM; hit rate 0.33% among 300,000;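 active = inhibition above the screen mean inhibition plus 3 SD, computed separately per campaign, cut at about 18% in these data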;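 note: inhibitors lower polarization as less probe binds the enzyme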
# * = called active by the depositor; · = not tested or not shown. Shown are actives, neighbours in structure and some others; about 1.7% of the full set was active somewhere.
SMILES,PME-1 inh,LYPLA2 inh,GSTO1 counter,PAD4 inh,LYPLA1 inh,Fam108B counter
CC(C)(C)OC(=O)C[C@@H]1C/C=C\C[C@H](CC(=O)NCCO)C(=O)N[C@@H](Cc2ccccc2)COC1=O,·,·,·,0.7,·,·
CCCCN1C(=O)Cc2c1nc(N)c1c(N)nc(N(CCC)CCC)c(C#N)c21,23.6,-0.5,73.0*,-13.6,-0.8,8.6
CCNCc1ccc(OCc2ccccc2F)c(OC)c1,-6.1,3.2,0.3,-2.4,0.7,0.9
Nc1nc(N)nc(-c2cc(O)ccc2O)n1,3.7,5.7,·,-4.0,-1.2,·
COC(=O)N1C(=O)[C@](c2ccccc2)(C2CCCCC2)N1C(=O)OC,71.0*,6.7,1.4,-5.0,0.9,-2.1
Brc1ccc(-c2nc(-c3ccncc3)no2)cc1,3.0,-7.0,-10.1,-2.0,-7.1,-2.7
O=C(NCCN1CCOCC1)c1csc2c1CCCCC2,0.1,9.6,2.9,-5.9,0.0,-2.5
CC(C)N1CC=C2C(C#N)=C(N)C(C#N)(C#N)[C@H](c3ccoc3)[C@H]2C1,14.6,4.4,63.8*,49.1*,5.1,5.4
Cn1c(SCC(=O)Nc2ccc3cn[nH]c3c2)nnc1-c1cnccn1,-6.8,3.8,2.6,-4.0,-0.8,-1.8
C/C(=N\NC(=O)CC1N=C(Cc2ccccc2)NNC1=O)c1ccccc1 (centres undefined),2.7,3.6,4.4,-2.0,4.2,1.1
C#CCNC(=O)C1=C[C@H](c2ccc(Br)cc2)C[C@H](OCCCCO)O1,3.0,-6.4,11.6,-5.1,-6.7,-1.9
O=c1cc(C(F)(F)F)nc(-n2[nH]c3c(c2=O)CCCC3)[nH]1,-2.5,2.5,39.6*,-6.4,-2.3,-0.5
Cc1c(C#N)c(NC(=O)CCl)n(Cc2cccs2)c1C,3.1,4.3,86.7*,4.0,4.3,1.2
CCOC(=O)c1cc(C)sc1NC(=O)CSc1nnnn1C,-1.9,-2.4,1.0,2.4,1.3,-6.1
Cc1ccc(NC(=O)c2cc3ccccc3oc2=N)cc1,-8.9,-1.9,9.3,-4.1,1.4,-0.7
O=C(COc1ccc(Br)cc1)N(Cc1ccco1)C1CCS(=O)(=O)C1 (centres undefined),-0.4,8.0,-1.4,-4.4,3.0,5.0
COc1ccc(CNS(=O)(=O)c2ccc(-n3cnnn3)c(OC)c2)cc1,-6.8,0.9,4.7,5.0,3.5,0.4
O=C(O)CCc1ccc(-c2ccc(Br)cc2)n1-c1cccc(O)c1,-0.9,8.1,35.4*,1.8,0.4,2.7
COc1ccc(CC(=O)N/N=C(\C)CC(=O)Nc2ccc3c(c2)OCCO3)cc1OC,-2.2,2.5,-0.8,0.5,3.2,-1.5
O=C(CN(c1ccc(Cl)cc1)S(=O)(=O)c1ccc(Cl)c([N+](=O)[O-])c1)NCCc1ccc(F)cc1,1.8,-1.4,4.7,1.5,1.1,-0.8
N#CC(C#N)=C(N)/C(C#N)=C/c1cc(O)c(O)c(O)c1,-7.0,-8.3,64.4*,-4.9,-5.7,-0.7
CC(C)(O)C(=O)NNC(=S)Nc1ccc(F)c(Cl)c1,-5.8,-7.6,10.7,-1.2,-1.7,2.8
Oc1ccc(O)c(Cc2nc3ccccc3[nH]2)c1,-3.1,-9.4,70.0*,-3.1,-2.4,0.9
O=C1CC(=O)N(Cc2ccco2)C(=O)N1,-5.6,-1.1,37.4*,-4.3,2.0,6.9
Fc1ccc2cnc(-c3ccccc3F)cc2c1,·,·,·,-4.1,·,·
SMILES,PME-1 inh,LYPLA2 inh,GSTO1 counter,PAD4 inh,LYPLA1 inh,Fam108B counter
O=C(CCl)Nc1cccc(S(=O)(=O)N2CCCCCC2)c1,-6.8,5.9,90.6*,3.1,-1.9,2.6
Nc1ccc(O)c2ccccc12,7.7,-1.8,61.9*,9.5,0.8,4.2
Cc1ccsc1CN(C)C(=O)C(NC(=O)c1cccc(S(=O)(=O)N2CCOCC2)c1)C(C)C (centres undefined),1.6,-2.8,·,-2.6,-3.4,·
CC(=O)c1cccc(Nc2nc(-c3cccc([N+](=O)[O-])c3)cs2)c1,3.9,-10.4,-3.0,2.7,-8.2,0.8
O=C(CSc1nnc(SCc2cccc3ccccc23)s1)N/N=C/c1c[nH]c2ccccc12,26.4*,6.8,-19.4,3.8,-16.8,33.5*
COc1ccc2[nH]c(O)c(N=NC(=O)c3ccc(NS(=O)(=O)c4cccs4)cc3)c2c1,29.9*,-4.3,·,4.1,-6.8,·
O=C(CSc1nnc(-c2ccco2)o1)c1ccccc1,7.3,1.1,18.1,-3.8,-1.2,-2.2
O=C(Nc1ccc([N+](=O)[O-])cc1)Nc1ccc2[nH]c(=O)[nH]c2c1,29.6*,-10.2,-18.8,0.1,-3.4,1.8
Cc1cc(O)c(NC(=S)NC(=O)c2ccc(-c3ccc(Cl)cc3)o2)cc1C,38.6*,-11.0,-17.0,-2.6,-7.8,1.3
O=C1CCCC2=C1C(c1ccc(O)c(O)c1)Nc1ccc3ncccc3c12 (centres undefined),-9.9,-7.5,77.6*,1.1,-8.1,-5.8
Cc1ccc(/C([O-])=C(/C(=S)NCCN2CCOCC2)[n+]2ccccc2)cc1[N+](=O)[O-],6.7,4.9,-1.3,-9.3,1.9,5.9
Cc1ccc(CNC(=O)CCCC(=O)O)cc1,1.9,4.1,1.4,2.2,-1.2,-1.8
Cc1ccc(CC(=S)N2CCOCC2)cc1,-5.8,-1.9,36.6*,-4.6,-2.7,-1.9
Cc1cccc(C)c1NC(=O)CN(C)C(=O)C(c1ccccc1)c1ccccc1,-0.7,5.8,-4.5,-4.0,0.1,-6.3
Cc1ccc2[nH]c(C(=O)O)c(-c3ccccc3)c2c1,-1.0,-1.3,5.9,4.8,2.1,-2.4
C(=N\Nc1nc2ccccc2[nH]1)/c1cccc2cccnc12,51.5*,-5.7,-6.9,0.4,0.2,7.3
C/C(=C\c1ccc2c(c1)OCO2)C1Nc2cccc3cccc(c23)N1,37.4*,8.4,·,-0.4,-10.4,·
COc1ccc(C)cc1NC(=O)C(Sc1nncn1C)c1ccccc1 (centres undefined),-1.3,-1.2,-1.3,0.5,-2.9,0.7
COc1ccc(C(=O)N/C(=C\c2ccccc2)C(=O)Nc2ccc(C(=O)NCC(=O)O)cc2)cc1,4.6,6.6,-0.5,2.1,4.8,-0.4
C[C@@H]1NC(=O)N(CCCn2ccnc2)C1=O,-1.1,-1.5,1.1,2.5,-3.9,0.3
CCCc1cc(=O)[nH]c(SCC(=O)c2ccc(S(=O)(=O)N3CCCC3)cc2)n1,5.2,2.3,36.6*,-1.4,0.8,0.4
Cc1ccc(CC2CC(=O)N(C(Cc3ccccc3)C(=O)O)C2=O)cc1 (centres undefined),1.9,5.3,35.8*,-5.9,3.7,1.2
COc1cccc(CN(C)C(=O)C(Cc2ccccc2)NC(=O)c2ccccc2)c1OC (centres undefined),-0.4,-3.3,13.2,-3.9,0.6,2.9
CCc1ccc(-c2cc(C(=O)N/N=C/c3c[nH]c4ccccc34)[nH]n2)cc1,39.6*,-23.1,-30.4,3.0,-19.2,1.7
CC1=NNC(=O)C1CCC(=O)N/N=C/c1ccccc1 (centres undefined),-1.8,-4.1,1.0,-3.1,1.7,1.3
CC(C)N1CC2=C(OC(N)=C(C#N)C2c2cccnc2)/C(=C/c2cccnc2)C1 (centres undefined),5.5,16.2,5.9,15.7*,9.5,3.0
